According to PubChem BioAssay (NCI):
About 79,000 compounds went through this panel and 15% of them were active in at least one assay; those are over-represented in the sample as a whole. Unmarked numbers belong to inactive results. Activity calls are given as the source filed them. Rule as the data show it: active = growth inhibition above about 70%; inactive = the rest.

Assay: NCI Yeast Anticancer Drug Screen. Data for the sgs1 mgt1 strain (AID 161);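 also: 0% = growth of cultures given vehicle only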
Settings: S. cerevisiae sgs1 mgt1 strain, at 50.0 µM, active compounds read high
Procedure, shortened: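 Yeast cells carrying a defined DNA-repair defect were exposed to test compounds. Growth inhibition was measured relative to vehicle-treated controls.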

**Q.** For `CCOC(=O)Nc1cc(Cl)c2nnn(C(=O)OCC)c2n1`, which growth inhibition is on record?
**A.** 97.9% (active)

**Q.** For `CC1CNC(=O)NC1=O.O.O.[NH2-].[NH2-].[Pt+4]` (stereo not drawn), which growth inhibition is on record?
**A.** -0.75%

**Q.** With `O=C1NC(c2ccccc2)(c2ccccc2)C(=O)N1CNc1ccccn1` as the compound, how does the growth inhibition read?
**A.** -31.8%

**Q.** Which growth inhibition does the source give for `COC(=O)C1(CC(=O)/C=C/c2ccccc2)NC(=S)NC(=O)C1C#N` (stereo not drawn) here?
**A.** -8.4%

**Q.** Which growth inhibition does the source give for `CCC(C)C(CC)C(=O)N(C)C(=O)N(C)C(C)=O` (stereo not drawn) here?
**A.** 4.5%

**Q.** With `Cc1cc(O)c(C(C)C)cc1N=Cc1ccccc1O` as the compound, how does the growth inhibition read?
**A.** -58.2%

**Q.** With `CCc1cccc(Nc2ccccc2C(=O)O)c1` as the compound, how does the growth inhibition read?
**A.** 29.8%

**Q.** Which growth inhibition does the source give for `CC(C)c1sc([S-])n[n+]1-c1ccccc1` here?
**A.** -9.5%

**Q.** For `Cc1cnc2cccc(C)c2c1Cl`, which growth inhibition is on record?
**A.** 10.3%

**Q.** With `c1ccc(CCc2ccccn2)nc1` as the compound, how does the growth inhibition read?
**A.** -13.6%

**Q.** With `O=C1CC(O)C2C(=O)c3c(c(Cl)c4ccccc4c3O)C(=O)C2C1` (stereo not drawn) as the compound, how does the growth inhibition read?
**A.** 10.2%

**Q.** With `CCOC(=O)CC1CC2c3cc(OC)c(OC)cc3CCN2CC1CC` (stereo not drawn) as the compound, how does the growth inhibition read?
**A.** -6.7%

**Q.** For `Cc1cc(=O)oc2cc3c(cc12)Oc1ccccc1O3`, which growth inhibition is on record?
**A.** -0.95%

**Q.** Which growth inhibition does the source give for `COC(=O)C(C(=O)C(=O)Nc1cccc(O)c1)c1nc2ccc(Cl)cc2[nH]c1=O` (stereo not drawn) here?
**A.** -41.3%

**Q.** Which growth inhibition does the source give for `CC(=O)SC12CCCN1C(=O)C1(SC(C)=O)CCCN1C2=O` (stereo not drawn) here?
**A.** 45.2%

**Q.** With `CCCCCCN(CCCCCC)CC(O)c1c(Cl)ccc2ccccc12` (stereo not drawn) as the compound, how does the growth inhibition read?
**A.** 99.3% (active)

**Q.** For `CC(=O)Nc1cc(C)ccn1`, which growth inhibition is on record?
**A.** 10.6%

**Q.** With `Cn1c(=O)c2c(ncn2CN2CCN(Cn3cnc4c3c(=O)n(C)c(=O)n4C)CC2)n(C)c1=O` as the compound, how does the growth inhibition read?
**A.** -7.45%

**Q.** For `Nc1cccc(SC2CC(=O)N(c3ccc4c(c3)OCO4)C2=O)c1` (stereo not drawn), which growth inhibition is on record?
**A.** 91.5% (active)

**Q.** For `O=S(=O)(c1cnccc1N1CCN(CCO)CC1)N1CCCC1`, which growth inhibition is on record?
**A.** 8.5%

**Q.** For `CCCCCCCCCCCCCCCc1cc(OC)ccc1S(=O)(=O)O`, which growth inhibition is on record?
**A.** 15.9%

Assay: NCI Yeast Anticancer Drug Screen. Data for the cln2 rad14 strain (AID 165);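 also: 0% = growth equal to vehicle treated cultures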
Settings: S. cerevisiae cln2 rad14 strain, at 50.0 µM, active compounds read high
Procedure, shortened: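 Strain: cln2 rad14 yeast, altered in cell cycle control and DNA damage repair. Read-out: growth inhibition vs vehicle.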

**Q.** Which growth inhibition does the source give for `Clc1nc(N2CCOCC2)c2[nH]cnc2n1` here?
**A.** -6.1%

**Q.** For `COc1ccc(/C=N/Nc2nc(C)c(C)s2)cc1`, which growth inhibition is on record?
**A.** 11.4%

**Q.** Which growth inhibition does the source give for `c1cc2c3c(c1)ccc1cccc(c13)CC2` here?
**A.** 1.5%

**Q.** With `COC(=O)C(Cc1c[nH]c2ccccc12)NP(=O)(O)OCC1OC(n2cc(F)c(=O)[nH]c2=O)CC1O` (stereo not drawn) as the compound, how does the growth inhibition read?
**A.** -9.2%

**Q.** For `Cc1cc(C)c(NC(=O)C(Br)C(Br)c2ccccc2)c(C)c1` (stereo not drawn), which growth inhibition is on record?
**A.** 23.8%

**Q.** Which growth inhibition does the source give for `O=c1c2ccccc2nnn1OCc1ccccc1` here?
**A.** -39.5%

**Q.** For `O=C(Nc1ccc([N+](=O)[O-])cc1)OCc1ccccc1`, which growth inhibition is on record?
**A.** 0.7%

**Q.** For `O=C(/C=C/CC(O)(c1ccccc1)c1ccccc1)Nc1ccccc1Cl`, which growth inhibition is on record?
**A.** 2.5%

**Q.** Which growth inhibition does the source give for `SC1c2ccccc2-c2ccccc21` here?
**A.** 7.25%

**Q.** For `NCCNCCCCCCCCCCCCOS(=O)(=O)O`, which growth inhibition is on record?
**A.** -15.3%

**Q.** With `O=C1OC2C(Cl)C3CC1C2C3` (stereo not drawn) as the compound, how does the growth inhibition read?
**A.** -13.2%

**Q.** Which growth inhibition does the source give for `CC1(C)COC(c2ccc3ccccc3c2)OC1` here?
**A.** -21.9%

**Q.** For `CCc1ccccc1NOC`, which growth inhibition is on record?
**A.** -7.15%

**Q.** With `O=C1CNS(=O)(=O)N1` as the compound, how does the growth inhibition read?
**A.** 10.2%

**Q.** For `CC1(C)OP2(O)(OC(C)(C)c3ccccc32)c2ccccc21`, which growth inhibition is on record?
**A.** 1.8%

**Q.** With `COc1ccc(/C=C(\Cl)c2ccc(OC)cc2)cc1` as the compound, how does the growth inhibition read?
**A.** -18.1%

**Q.** With `CC1S(=O)(=O)OCCCOS1(=O)=O` as the compound, how does the growth inhibition read?
**A.** -13.2%

**Q.** Which growth inhibition does the source give for `CCc1cc(O)cc(C)c1Cl` here?
**A.** 46.4%

**Q.** For `O=S(=O)([O-])c1ccc2c(c1)-c1nc-2nc2[n-]c(nc3nc(nc4[n-]c(n1)c1ccc(S(=O)(=O)[O-])cc41)-c1cc(S(=O)(=O)[O-])ccc1-3)c1ccc(S(=O)(=O)[O-])cc21.[Cu+2].[Na+]`, which growth inhibition is on record?
**A.** -16.2%

**Q.** With `CCOC(=O)Nc1cc(Cl)c2nnn(C(=O)OCC)c2n1` as the compound, how does the growth inhibition read?
**A.** 90.7% (active)

**Q.** For `CC1CNC(=O)NC1=O.O.O.[NH2-].[NH2-].[Pt+4]` (stereo not drawn), which growth inhibition is on record?
**A.** -51%

**Q.** For `O=C1NC(c2ccccc2)(c2ccccc2)C(=O)N1CNc1ccccn1`, which growth inhibition is on record?
**A.** 8.95%

**Q.** For `COC(=O)C1(CC(=O)/C=C/c2ccccc2)NC(=S)NC(=O)C1C#N` (stereo not drawn), which growth inhibition is on record?
**A.** 10.1%

**Q.** For `CCC(C)C(CC)C(=O)N(C)C(=O)N(C)C(C)=O` (stereo not drawn), which growth inhibition is on record?
**A.** -33.5%

**Q.** Which growth inhibition does the source give for `Cc1cc(O)c(C(C)C)cc1N=Cc1ccccc1O` here?
**A.** -29.7%

**Q.** Which growth inhibition does the source give for `CCc1cccc(Nc2ccccc2C(=O)O)c1` here?
**A.** -26.6%

**Q.** For `CC(C)c1sc([S-])n[n+]1-c1ccccc1`, which growth inhibition is on record?
**A.** -15.4%
